Source: PubChem BioAssay (NCI)
Where “and” joins values, the source holds several entries; their conditions need not be identical. Identical values can stand only once. This is part of a sample that, as a whole, favours compounds with a hit. Of some 83,000 tested, about 20% had one in any assay.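 96-well plates, one dose, 48 hours. Percent growth reported; active if below 10.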 Calls of active or inactive are those of the source.

Test system: MDA-MB-468 breast
Assay: NCI-60 one-dose screen, 48 h (100 = growth as untreated, 0 = no growth, -100 = all killed)
Conditions: 10 µM unless noted

Row | Compound | growth
1 | CC(=O)O[C@H]1CC[C@@]2(C)[C@@H](CC[C@@H]3[C@@H]2CC[C@@]2(C)[C@H]3CC[C@]2(O)C(C)=O)C1 | 94.1% (inactive)
2 | COc1ccc(-c2cc3ccc(N(C)C)cc3nc2N)c(F)c1 | 4.96% (active)
3 | O=C(CN1C(=O)S/C(=C\C(Cl)=C\c2ccccc2)C1=O)NCCc1ccc(O)cc1 | 17.3% (inactive)
4 | Cc1ccc2c(c1)sc1nc(-c3c[nH]c4ccccc34)c(Nc3ccccc3)n12 | 105% (inactive)
5 | Cc1ccc(/C=C/C(=O)c2ccc(F)cc2)s1 | 42.2% (inactive)
6 | O=C1CC[C@H](c2ccc(O)c3c2C(=O)[C@@H]2O[C@@H]2C3=O)c2cccc(O)c21 | -64.8% (active)
7 | CCCn1cnc2c(c1=N)C(c1ccc(Cl)cc1)c1sc3c(CC)cccc3c1O2 (configuration not stated) | 5.23% (active)
8 | OCCCC1CCN(C(Cc2ccccc2)c2ccccc2)CC1 (configuration not stated) | 95.2% (inactive)
9 | COc1ccc(C(O)c2cc3c(N)c(C(=O)Nc4cccc5ccccc45)sc3nc2C)cc1 (configuration not stated) | 23.7% (inactive)
10 | CC(C)(C)NC(=O)C(OC(=O)C1CCc2cc(F)ccc2O1)c1ccccc1Cl (configuration not stated) | 105% (inactive)
11 | COC(=O)C(N)CSC(c1ccccc1)(c1ccccc1)c1ccccc1 (configuration not stated) | 11.5% (inactive)
12 | C=C(C)COc1ccc(C(C)(C)C)cc1 | 91.2% (inactive)
13 | C[N+]1=C(/C=C/c2ccc(I)cc2)C(C)(C)c2ccccc21 | 95.3% (inactive)
14 | COc1ccc(Cc2cnc(N)nc2N)cc1OC | 104% (inactive)
15 | CCOc1ccc(-n2nc(C(=O)Nc3cc(OC)c(OC)c(OC)c3)nc2-c2cc(OC)c(OC)c(OC)c2)cc1 | 82% (inactive)
16 | CCN=C1C=CC(=C(c2ccc(N)cc2)c2ccc(N(CC)CC)c(C)c2)C=C1 | -32.9% (active)
17 | Nc1nc(N)c(N=Nc2c(Br)cc(S(N)(=O)=O)cc2Br)c(N)n1 | 54% (inactive)
18 | FC(F)(F)c1cc(-c2nnc3n2N=C(N2CCCC2)CS3)cc(C(F)(F)F)c1 | 66.3% (inactive)
19 | C/C=C1\SC(=S)NC1=O | 114% (inactive)

Row | Compound | growth
20 | S=c1[nH]nc(Cc2ccccc2)c(=S)[nH]1 | 94.7% (inactive)
21 | O=C(CCl)c1ccc2c(c1)Nc1ccccc1S2 | 75.7% (inactive) and 64.9% (inactive)
22 | Cc1c(-n2nnc(-c3nc4ccccc4s3)c2N)c(=O)n(-c2ccccc2)n1C | 110% (inactive)
23 | CO[C@H]1C[C@@H]2CC[C@@H](C)[C@@](O)(O2)C(=O)C(=O)N2CCCC[C@H]2C(=O)O[C@H]([C@H](C)C[C@@H]2CC[C@@H](OC(=O)C(C)(CO)CO)[C@H](OC)C2)CC(=O)[C@H](C)/C=C(\C)[C@@H](O)[C@@H](OC)C(=O)[C@H](C)C[C@H](C)\C=C/C=C/C=C/1C | 0.224% (active)
24 | CCOC(=O)c1cnc(SCC)nc1SC#N | 124% (inactive)
25 | Cc1c(C(=O)CCl)c(=O)n(-c2ccccc2)n1C | -19.1% (active)
26 | N#CC1=C(N)n2nc(-c3ccncc3)nc2NC1c1cccc2ccccc12 (configuration not stated) | 76.1% (inactive)
27 | CN(C)S(=O)(=O)c1oc(-c2ccccc2)nc1C#N | 35% (inactive)
28 | COc1cc(CC#N)c([N+](=O)[O-])cc1OC | 100% (inactive)
29 | CN(C)c1ccc(/C=C/C(=O)c2ccc(NC(N)=O)cc2)cc1 | 81% (inactive)
30 | CC(C)n1cnc2c(Nc3cccc(Cl)c3)nc(N[C@H]3CCCC[C@@H]3N)nc21 | 20% (inactive)
31 | COc1cc2c(c(OC)c1OC)-c1ccc(NN(C(=O)c3ccccc3)C(=O)c3ccccc3)c(=O)cc1[C@@H](NC(C)=O)CC2 (tested in a mixture with another compound) | 19.5% (inactive)
32 | CC(C)(C)c1ccc(O)c(C2CCCCC2)c1 | 111% (inactive)
33 | O=C1C=CC2(NN=C(c3ccccc3)N2c2cccc(Cl)c2)c2cccc(O)c21 (configuration not stated) | 76.1% (inactive)
34 | CCN1CCN(c2cc(C)nc(N(CCNc3ccnc4cc(Cl)ccc34)Cc3ccc4c(c3)OCO4)n2)CC1 | -67.6% (active)
35 | C=C(C)[C@@H]1CC[C@]2(CN)CC[C@]3(C)[C@H](CC[C@@H]4[C@@]5(C)CCC(=O)NC(C)(C)[C@@H]5CC[C@]43C)[C@@H]12 | 35.5% (inactive)
36 | C#CCOc1cccc(Nc2ncnc3c(NC(=O)CCl)cccc23)c1 | -66.7% (active)
37 | N#Cc1c(-c2ccc(Cl)cc2)c(C#N)c2c(C#N)c(N)nn2c1N | 80.1% (inactive)
